The values that follow come from PubChem BioAssay (Tox21).

The nature of assay [1]: qHTS assay to identify small molecule agonists of the hypoxia (HIF-1) signaling pathway - cell viability counter screen (AID 1224844; calls by dose curve; note: nearly all actives have a fitted effect of over 50% in size; note: potency is the fitted concentration of half-maximal effect; for activity change, negative = cytotoxicity: % is set by controls: 0 for no effect and ±100 for the full control effect). In a few lines:
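Tox21 10K compounds were added to HRE-bla ME-180 cells (0.5% dialyzed FBS) and incubated 17 hrs at 37C; ATP-based CellTiter-Glo luminescence then reported cell viability in the same wells.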
For orientation: In qHTS, concentration-response curves come from the screen itself.

Assay [2] in a line: qHTS assay to identify small molecule agonists of H2AX (AID 1224845; active = well fitted activation curve with a large enough effect in the signal ratio in the repeat runs, not every such curve was filed as active; the % refers to the signal ratio; note: potency is the fitted concentration of half-maximal effect). In a few lines: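 Wild-type CHO-K1 cells, plated overnight, exposed 3hr at 37C to 15 concentrations (0.76% DMSO final). Lysed, then HTRF anti-pH2AX (S139) cryptate and anti-H2AX-d2 antibodies, 24 hr room temperature; 665/620 nm emission read.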
Assay [3] is described as follows: qHTS assay to identify small molecule agonists of the hypoxia (HIF-1) signaling pathway (AID 1224846; active = well fitted activation curve with a large enough effect in the signal ratio in the repeat runs, not every such curve was filed as active; the % refers to the signal ratio; note: % is set by controls: 0 for no effect and ±100 for the full control effect). The essentials:
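Steps: seed ME-180 HRE-bla cells (2,000/well, 0.5% dialyzed FBS); incubate 5 hrs at 37C; pin-transfer compounds or DMSO; incubate 17 hrs; add LiveBLAzer B/G substrate CCF4-AM; measure reporter activation by FRET.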

Assay [4] in a line: qHTS assay to identify small molecule agonists of H2AX - cell viability counter screen (AID 1224847; calls by dose curve; note: nearly all actives have a fitted effect of over 30% in size; note: potency is the fitted concentration of half-maximal effect; for activity change, negative = cytotoxicity: top concentration of the series differs between compounds; % is set by controls: 0 for no effect and ±100 for the full control effect). In a few lines: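 Cells plated first: CHO-K1, 1000 per well in 10% FBS medium, incubated overnight at 37C. Then 15-point compound titration added (final DMSO 0.76%) for 3 hr. Finally CellTiter-Glo added and luminescence read.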
The nature of assay [5]: qHTS RealTime-Glo MT Cell Viability Assay in HEK293 cells - 32 hour (AID 1224868). Note: nearly all actives have a fitted effect of over 50% in size. Note: potency is the fitted concentration of half-maximal effect. The essentials: (§1)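 Tox21 10K qHTS, HEK293, 600 cells/well, RealTime-Glo reagent co-dispensed with cells; 5 h preincubation, compound by pintool, 37 C, luminescence at 0–40 h.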
Assay [6] can be described thus: A CellTox Green Cytotoxicity Assay to monitor cytotoxicity in HEK293 cells - 0 hour (AID 1224869). Note: % is set by controls: 0 for no effect and ±100 for the full control effect; nearly all actives have a fitted effect of over 50% in size. In a few lines:
(§2)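 Cytotoxicity was tracked continuously in HEK293 cells by a DNA-binding dye excluded from viable cells. Compounds were transferred in DMSO 5 h after seeding; fluorescence was recorded at intervals up to 40 h.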

Assay [7] is described as follows: qHTS RealTime-Glo MT Cell Viability Assay in HepG2 cells - 40 hour (AID 1224870). Note: nearly all actives have a fitted effect of over 50% in size. Note: potency is the fitted concentration of half-maximal effect. In a few lines:
(§3)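 HepG2 cells (600/well) mixed with RealTime-Glo MT reagent, settled 5 h at 37 C/5% CO2 before compound addition. Nonlytic NanoLuc luminescence from viable-cell prosubstrate reduction read repeatedly during 40 h treatment at 37 C.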

The nature of assay [8]: qHTS RealTime-Glo MT Cell Viability Assay in HEK293 cells - 16 hour (AID 1224872). For activity change, negative = cytotoxicity: top concentration of the series differs between compounds; % is set by controls: 0 for no effect and ±100 for the full control effect. Note: nearly all actives have a fitted effect of over 50% in size. Note: potency is the fitted concentration of half-maximal effect. In a few lines: as §1
Assay [9] is described as follows: qHTS RealTime-Glo MT Cell Viability Assay in HepG2 cells - 8 hour (AID 1224873). Note: nearly all actives have a fitted effect of over 55% in size. Note: potency is the fitted concentration of half-maximal effect. In a few lines:
as §3

Assay [10] is described as follows: qHTS RealTime-Glo MT Cell Viability Assay in HEK293 cells - 40 hour (AID 1224874). Note: nearly all actives have a fitted effect of over 50% in size. Note: potency is the fitted concentration of half-maximal effect. The following applies: RealTime-Glo luminescence; max response: hits give low values. The essentials: (§4)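 Nonlytic bioluminescent viability monitoring. HEK293 at 600 cells/well with reagent; 5 h settle; compound transfer by pintool; plates held at 37 C and read at set time points.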

The nature of assay [11]: A CellTox Green Cytotoxicity Assay to monitor cytotoxicity in HEK293 cells - 24 hour (AID 1224875). Note: nearly all actives have a fitted effect of over 45% in size. Note: potency is the fitted concentration of half-maximal effect. The essentials:
as §2

Assay [12] in a line: A CellTox Green Cytotoxicity Assay to monitor cytotoxicity in HepG2 cells - 16 hour (AID 1224876). Note: nearly all actives have a fitted effect of over 45% in size. Note: potency is the fitted concentration of half-maximal effect. The essentials:
(§5)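 Real-time, homogeneous cytotoxicity readout: dead-cell DNA staining by CellTox Green in HepG2 monolayers, fluorescence measured at timed intervals up to 40 h of continuous compound exposure.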

The nature of assay [13]: qHTS RealTime-Glo MT Cell Viability Assay in HepG2 cells - 32 hour (AID 1224877). Note: nearly all actives have a fitted effect of over 55% in size. Note: potency is the fitted concentration of half-maximal effect. In a few lines:
(§6)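 Cells + NanoLuc/prosubstrate dispensed (600 cells/well) → 5 h at 37 C/5% CO2 → compounds in DMSO transferred → 40 h incubation at 37 C, luminescence read at 0, 8, 16, 24, 32, 40 h.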

Assay [14] can be described thus: A CellTox Green Cytotoxicity Assay to monitor cytotoxicity in HepG2 cells - 24 hour (AID 1224878). Note: nearly all actives have a fitted effect of over 45% in size. Note: potency is the fitted concentration of half-maximal effect. The essentials: as §5
The nature of assay [15]: A CellTox Green Cytotoxicity Assay to monitor cytotoxicity in HepG2 cells - 40 hour (AID 1224879). Note: nearly all actives have a fitted effect of over 40% in size. Note: potency is the fitted concentration of half-maximal effect. In a few lines:
as §5

The nature of assay [16]: qHTS RealTime-Glo MT Cell Viability Assay in HEK293 cells - 0 hour (AID 1224880). Note: top concentration of the series differs between compounds; % is set by controls: 0 for no effect and ±100 for the full control effect; nearly all actives have a fitted effect of over 45% in size. The essentials:
as §4

Assay [17] is described as follows: qHTS assay to identify small molecule antagonists of the estrogen related receptor (ERR) signaling pathway from Tox21 library (AID 1224848). In a few lines: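 ERR reporter cell line (from NTP) seeded 2,000 cells/well, rested 6 h at 37 C/5% CO2, then pin-dosed with compounds in DMSO. After 18 h at 37 C, ONE-Glo added; luminescence read after 30 min at room temperature.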

Assay [18] can be described thus: qHTS assay to identify small molecule agonists of the estrogen related receptor (ERR) signaling pathway from Tox21 library (AID 1224849; calls by dose curve; note: % is set by controls: 0 for no effect and ±100 for the full control effect; nearly all actives have a fitted effect of over 15% in size). The following applies: ERR reporter cell line, ONE-Glo luciferase, 18 h; at 92.4 µM (top of the series) unless noted. The essentials:
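Agonist signal is luciferase luminescence from an ERR reporter cell line treated 18 h at 37 C with DMSO-dissolved compounds, read 30 min after ONE-Glo addition at room temperature.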

The nature of assay [19]: qHTS RealTime-Glo MT Cell Viability Assay in HepG2 cells - 24 hour (AID 1224867). Note: nearly all actives have a fitted effect of over 50% in size. Note: potency is the fitted concentration of half-maximal effect. The essentials: as §6
Assay [20] is described as follows: A CellTox Green Cytotoxicity Assay to monitor cytotoxicity in HEK293 cells - 40 hour (AID 1224871). Note: nearly all actives have a fitted effect of over 45% in size. Note: potency is the fitted concentration of half-maximal effect. The essentials: as §2

Values without a mark were called inactive. Inconclusive results are not listed. Activity calls are given as the source filed them. Unless noted, calls come from the whole dose curve; as a rule, active = well fitted curve in the direction sought with a large enough effect in the repeat runs; inconclusive = weak or mixed curves; inactive = no such curve, though single readings can be large; an effect the other way counts as inactive or inconclusive.

As to `O=[N+]([O-])c1cc(Cl)ccc1Cl`, the Potency entry in assay [1], in [2], in assay [4], in [5], in assay [6] and in assay [7] was “inactive” each time. Further, the Potency entry in [8], in assay [9], in assay [11], in assay [12], in assay [13] and in assay [14] was “inactive” each time. Also, the Potency entry in assay [15] and in [16] was “inactive” in each case. For the same compound, in assay [3], the result was inactive. The max response in assay [10] was -0.799%.

For the compound `Oc1cc(Cl)c(Cl)c(Cl)c1`, the Potency result in [1], in [2], in assay [19], in assay [6], in assay [7] and in [9] was “inactive” each time. The Potency entry in assay [11], in assay [13], in assay [14] and in assay [16] was “inactive” each time. Further, the values for the Potency in [4], in assay [17] and in assay [20] were 42700 nM (active), 29100 nM (active) and 13100 nM (active), respectively. For the same compound, the activity change, positive = activation in [18] was -65.2%.

As for `CCOC(=O)C1(c2ccccc2)CCN(CCC(C#N)(c2ccccc2)c2ccccc2)CC1`, the Potency entry in [1], in assay [2], in assay [4], in [19], in [5] and in [6] was “inactive” throughout. Moreover, the Potency result in assay [7], in assay [8], in assay [11], in [12], in [13] and in assay [14] was “inactive” throughout. For the same compound, the Potency result in [15] and in assay [16] was “inactive” in each case.

Turning to `C[C@]12CC[C@H](O)C[C@H]1CC[C@@H]1[C@@H]2C[C@@H](O)[C@]2(C)[C@@H](C3=CC(=O)OC3)CC[C@]12O`, the Potency in assay [1] was 11000 nM (active); in assay [17], 3060 nM (active); in assay [5], 692 nM (active); in [10], 776 nM (active). Further, the Potency entry in assay [2], in assay [4], in [19], in assay [6], in assay [7] and in assay [20] was “inactive” in each case. The Potency entry in assay [9], in assay [11], in [12], in assay [13], in assay [14] and in assay [15] was “inactive” each time. Also, the Potency result in assay [16] is “inactive”. In addition, the activity change, positive = activation in [18] is -63.4% (active).

`CN(C)C(=S)[S-].CN(C)C(=S)[S-].[Cu+2]`: the Potency in [1] is 2670 nM (active); in assay [2], 2450 nM (active); in assay [4], 27500 nM (active); in assay [19] it was 2670 nM (active); in assay [5], 1340 nM (active); in assay [7], 2380 nM (active). In addition, the Potency is 2380 nM (active) in assay [20]; 1890 nM (active) in assay [8]; 6700 nM (active) in [9]; 1190 nM (active) in assay [10]; 2380 nM (active) in assay [11]; 4230 nM (active) in [12]. In addition, the Potency in [13] is 2670 nM (active); in assay [14] it was 2380 nM (active); in assay [15], 2670 nM (active). Further, the cytotoxicity in assay [6] was -8.31% [at 15.8 µM]. Moreover, the activity change, negative = cytotoxicity in [16] was -3.44% [at 15.8 µM].

Consider `C[C@@H]1O[C@@H](O[C@@H]2C=C3CC[C@@H]4[C@H](CC[C@]5(C)[C@@H](c6ccc(=O)oc6)CC[C@]45O)[C@@]3(C)CC2)[C@H](O)[C@H](O)[C@H]1O`, for which the Potency in assay [1] is 26.8 nM (active); in assay [17], 33.5 nM (active); in assay [5], 21.3 nM (active); in assay [10] it was 19 nM (active). Further, the Potency entry in assay [2], in assay [19], in assay [6], in assay [7], in assay [9] and in assay [11] was “inactive” in each case. Further, the Potency entry in [13], in [14], in [15] and in assay [16] was “inactive” each time. In assay [3], the result was inactive. Further, in assay [18], the activity change, positive = activation was -58.9% [at 42.5 µM].
